Drawing on the OligoGym collection, this text covers sensor-assay potency score (higher = more potent) for 30 sequences.

Among the targets are WRB; WNT4; WRAP73; WNT16; YARS; YPEL3; YIPF6; YJEFN3.
What all share (experiment): pooled miR-30 sensor sort-seq; sequence = guide strand
Conditions in all cases: shRNA
Further: reference of the scale not given here.

In the case of TTGGCTAATTGAGCTGTCCGAG, in the assay with WRB, the sensor-assay potency score (higher = more potent) was -0.552.

Take ATGACTTCCAGGTTCCGCTTGC: the sensor-assay potency score (higher = more potent) with WNT4 is -0.442.

The sequence TTGCACATCTGCACCTGCCTCT registered a sensor-assay potency score (higher = more potent) with WNT4 of 0.262.

As to TGCACTGTCCTGTCACAGCCGC, the sensor-assay potency score (higher = more potent) with WNT4 was -1.01.

Take TGGAATTTGCAGCTGCAGCGTT: the sensor-assay potency score (higher = more potent) with WNT4 is -0.943.

In the case of TTGCTGAGGAGGGCCATCGAGT, in the assay with WRAP73, the sensor-assay potency score (higher = more potent) was -1.36.

TTGTGCACAAGGACCAGACGGT displayed a sensor-assay potency score (higher = more potent) with WRAP73 of 0.172.

Turning to TTTCGGGTTTGCTCTGTCGGTA, the sensor-assay potency score (higher = more potent) with WRAP73 was -0.96.

In the case of TACGTGGACAACAACCGGCCAT, the sensor-assay potency score (higher = more potent) in the assay with WRAP73 is -0.35.

For the sequence TCGTCCATCATGTTGACTGTGG, the sensor-assay potency score (higher = more potent) with WRB is -0.317.

Sequence TAACAGTTGAAACTGATCTGTG gave a sensor-assay potency score (higher = more potent) in the assay with WNT16 of 0.0469.

TTGAGCTTATCCGTCATCTTGT returned a sensor-assay potency score (higher = more potent) in the assay with WRB of 0.602.

TTTTAAATACTCTTCATCCAAA: the sensor-assay potency score (higher = more potent) in the assay with YARS was -1.12.

On to TTCAATGATGTACTTCCCCTCT, for which the sensor-assay potency score (higher = more potent) with YPEL3 was -0.135.

As to TAGGAATGGTGATTTCTCCTTC, in the assay with YIPF6, the sensor-assay potency score (higher = more potent) was 0.33.

For the sequence TTATGTACAAACGCTACAGAAC, the sensor-assay potency score (higher = more potent) with YPEL3 is -1.18.

Consider TTCTCGCAGTGGATGTCGGCGA, for which the sensor-assay potency score (higher = more potent) in the assay with YPEL3 was -0.367.

In the assay with YPEL3, TTGTACTTCTGGCTGCTCTCAA displayed a sensor-assay potency score (higher = more potent) of 0.24.

As to TTCGTTAATGAGCTGCACCTCA, the sensor-assay potency score (higher = more potent) with YJEFN3 was -0.35.

For TTTCACTATCTGCAGAGTCTCT, in the assay with YIPF6, the sensor-assay potency score (higher = more potent) was -0.747.

For the sequence TTTGAGTTGAGGGTGATGGTAA, the sensor-assay potency score (higher = more potent) with YIPF6 is -0.386.

Consider TTTGAAATCCGCACCATGGCGG, for which, in the assay with YPEL3, the sensor-assay potency score (higher = more potent) is -0.368.

For TCTTGCAGTTCTCGCAGTGGAT, the sensor-assay potency score (higher = more potent) in the assay with YPEL3 was -1.02.

TTGAGCGTGGCCAGCGCGCGGG: in the assay with YJEFN3, the sensor-assay potency score (higher = more potent) is -0.949.

For TCTCTTTGCAGCATTAATGCGA, in the assay with YIPF6, the sensor-assay potency score (higher = more potent) is -0.247.

In turn, TTAATGAGCTGCACCTCAGTGG had a sensor-assay potency score (higher = more potent) with YJEFN3 of 0.0127.

For the sequence AATCGCTGCCGGTCTCTGCGTC, the sensor-assay potency score (higher = more potent) with YJEFN3 is -0.877.

ATATACAGGAGCTAGATCCGTC gave a sensor-assay potency score (higher = more potent) in the assay with YPEL3 of 0.357.

Consider ATGTCCATCTTCTCGCACTGGG, for which the sensor-assay potency score (higher = more potent) in the assay with YJEFN3 was -1.01.

Take TTACAGGTCCTGGATCAGCCAA: the sensor-assay potency score (higher = more potent) in the assay with YIPF6 was -1.45.
